The results in this text go back to PubChem BioAssay AID602162 (NMMLSC, 2011).

The whole screen tested about 360,000 compounds, of which about 690 (0.19%) were called active.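 Rule for the calls: active = fluorescence ratio to DMSO below 75%, the collection mean minus 3 SD; inconclusive = too few cells collected in the well; inactive = the rest.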 The list comes from a sample in which actives are over-represented; it also holds similar structures and randomly drawn compounds.

The target of this test is ATP-binding cassette sub-family B member 6 (Homo sapiens) (UniProt Q9NP58). Kind of test: blockers of ABCB6-driven porphyrin uptake – K562-ABCB6 cells, flow cytometry, MLPCN library, primary screen (AID 602162).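 Note: signal is porphyrin accumulated inside mitochondria; 100% equals median channel fluorescence of DMSO control wells; lower ratio means ABCB6 inhibition with less porphyrin fluorescence.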 As to conditions: K562-ABCB6 porphyrin accumulation, 1 h, at 10 µM, active compounds read low. On the technique in general: A flow cytometer gives signals particle by particle.
Sequence of ATP-binding cassette sub-family B member 6 (Homo sapiens) (Q9NP58 whole entry, looked up): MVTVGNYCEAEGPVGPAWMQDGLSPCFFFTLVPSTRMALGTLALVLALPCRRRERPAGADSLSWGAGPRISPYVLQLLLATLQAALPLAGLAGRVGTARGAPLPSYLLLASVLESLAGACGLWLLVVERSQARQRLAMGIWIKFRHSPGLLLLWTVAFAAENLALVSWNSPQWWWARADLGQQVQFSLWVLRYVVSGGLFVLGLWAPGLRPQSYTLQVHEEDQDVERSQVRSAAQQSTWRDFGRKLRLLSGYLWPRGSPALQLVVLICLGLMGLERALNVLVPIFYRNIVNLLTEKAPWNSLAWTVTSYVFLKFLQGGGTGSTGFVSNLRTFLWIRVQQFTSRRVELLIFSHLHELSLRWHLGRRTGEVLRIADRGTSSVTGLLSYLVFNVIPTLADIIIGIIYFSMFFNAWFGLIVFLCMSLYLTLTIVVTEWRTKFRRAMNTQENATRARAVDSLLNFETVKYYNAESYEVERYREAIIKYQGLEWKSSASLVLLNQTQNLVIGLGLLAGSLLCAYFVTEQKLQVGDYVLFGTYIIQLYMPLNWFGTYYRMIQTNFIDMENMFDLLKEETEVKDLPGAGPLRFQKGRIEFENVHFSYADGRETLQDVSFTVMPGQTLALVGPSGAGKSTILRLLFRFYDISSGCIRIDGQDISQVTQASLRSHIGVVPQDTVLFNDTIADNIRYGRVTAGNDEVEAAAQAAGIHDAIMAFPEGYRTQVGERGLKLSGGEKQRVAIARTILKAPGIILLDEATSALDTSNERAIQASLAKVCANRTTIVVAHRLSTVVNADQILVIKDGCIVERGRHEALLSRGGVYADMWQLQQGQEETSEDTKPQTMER
Consider `COc1ccccc1NC(=O)c1ccc(N2CC3CC(C2)c2cccc(=O)n2C3)c(NC(=O)c2cccnc2)c1` (stereo not drawn), for which the fluorescence ratio to DMSO is 100% (inactive).
`O=C(COc1ccccc1)Nc1cc2c3c(c1)CC(=O)N3CCC2`: the fluorescence ratio to DMSO is 102% (inactive).
In the case of `CCOC(=O)C1CSC(CC(=O)Nc2ccc(OCC)cc2)C(=O)N1` (stereo not drawn) it was 95% (inactive); in that of `Cc1nn(-c2ccccc2)c2[nH]c(C(F)(F)F)cc(=O)c12`, 87% (inactive).
Regarding `CCCCN(C(=O)CSCC(=O)Nc1ccc(OC)cc1)c1c(N)n(CCC)c(=O)[nH]c1=O`, the fluorescence ratio to DMSO is 99% (inactive).
Regarding `CS(=O)(=O)N(CC(=O)N1CCc2ccccc2C1)c1ccc(Br)cc1`, the fluorescence ratio to DMSO was 95% (inactive).
In the case of `Fc1cccc(Cc2noc(CN3CCN(c4cnccn4)CC3)n2)c1` it was 95% (inactive).
The same measure for `COc1ccc(-c2c(NC(=O)c3ccco3)oc3ccc(Cl)cc3c2=O)cc1`: 97% (inactive); for `O=C(/C=C/c1ccccc1)Oc1coc(CSc2ncccn2)cc1=O`: 104% (inactive); for `CC(C)(C)n1cnnc1Sc1ccc([N+](=O)[O-])cn1`: 101% (inactive).
Turning to `O=C1CCCC2=C1C(c1cccs1)n1nc(SCc3ccccc3)nc1N2` (stereo not drawn), the fluorescence ratio to DMSO was 55% (active).
Consider `O=C(NC1CCCCC1)c1ccc2c(=O)n(CC3CCCO3)c(=O)[nH]c2c1` (stereo not drawn), for which the fluorescence ratio to DMSO was 97% (inactive).
For the compound `CN(CC(=O)Nc1ccc(F)cc1)CC(=O)Nc1ccc(Cl)c(S(=O)(=O)N2CCOCC2)c1`, the fluorescence ratio to DMSO is 100% (inactive).
In the case of `Cc1cccc(C)c1NC(=O)COC(=O)c1c(C)nn(-c2ccccc2)c1C` it was 100% (inactive); in that of `CN(CC(=O)NC(=O)Nc1ccccc1F)Cc1ccccc1`, 97% (inactive).
In the case of `O=C(Nc1ccc(F)cc1)Nc1nnc([C@H]2C[C@H](O)[C@@H](CO)O2)s1` it was 104% (inactive).
Consider `O=C(CC(c1ccccc1)c1cc(Cl)ccc1O)NCCN1CCOCC1` (stereo not drawn), for which the fluorescence ratio to DMSO is 91% (inactive).
Take `CC(C)C(=O)N1CCN(c2nc(-c3ccccc3)c3c(c2C#N)CC(C)(C)OC3)CC1`: the fluorescence ratio to DMSO was 111% (inactive).
In the case of `COc1ccc(C(=O)NC2CC2)cc1OC1CCN(C/C=C/c2ccccc2)CC1` it was 95% (inactive); in that of `CC(=O)N1CCc2cc(S(=O)(=O)NC3CCCCC3)ccc21`, 97% (inactive); in that of `Cc1cccc(NC(=O)c2nc(S(=O)(=O)Cc3ccccc3)ncc2Cl)c1`, 59% (active).
The same measure for `COc1ccccc1C(=O)Nn1cnnc1`: 100% (inactive).
Regarding `Fc1ccccc1OCCSc1nc2ccccc2o1`, the fluorescence ratio to DMSO was 89% (inactive).
Take `Cn1ncc2c(Nc3cccc4ccccc34)ncnc21`: the fluorescence ratio to DMSO was 85% (inactive).
The same measure for `COc1ccc(CCNC(=O)CN(c2ccccc2)S(C)(=O)=O)cc1OC`: 95% (inactive); for `Cn1c(=O)c2cc(NC(=O)NCCc3cccs3)ccc2n1Cc1cccc(C(F)(F)F)c1`: 100% (inactive).
In the case of `CCOC(=O)Cc1csc(NC(=O)CN(C)S(=O)(=O)c2ccc3c(c2)CCC(=O)N3)n1` it was 98% (inactive); in that of `O=C1COc2ccc(S(=O)(=O)NCCc3ccc(Cl)cc3)cc2N1`, 93% (inactive); in that of `Cc1sc2ncn(CC(=O)NCCCC(=O)N(C)Cc3ccccc3)c(=O)c2c1C`, 97% (inactive).
For `CCOc1ccc(CCNC(=O)CN2C(=O)NC3(CCc4ccccc43)C2=O)cc1OCC` (stereo not drawn), the fluorescence ratio to DMSO is 103% (inactive).
In the case of `O=C(Cn1cnc2ccccc2c1=O)NNC(=O)c1ccccc1F` it was 97% (inactive); in that of `Cc1ccccc1Cn1c(C)c(C(=O)NCc2cccc(C(F)(F)F)c2)sc1=O`, 98% (inactive).
In the case of `O=C1NC2(CCCCCC2)C(=O)N1CCS(=O)(=O)Oc1ccccc1`, the fluorescence ratio to DMSO was 96% (inactive).
For the compound `O=C(Nn1cnc2ccccc2c1=O)c1ccc(F)cc1Cl`, the fluorescence ratio to DMSO is 26% (active).
As to `CN(C(=O)c1ccccc1)c1nccnc1C#N`, the fluorescence ratio to DMSO was 98% (inactive).
In the case of `CC(CC(=O)Nc1ccccc1)n1ccnc1` (stereo not drawn) it was 96% (inactive).
The same measure for `CCCCc1nc2ccc(F)cc2cc1C`: 95% (inactive).
`CC(C)[C@H](NC(=O)Nc1ccc(S(N)(=O)=O)cc1)C(=O)O`: the fluorescence ratio to DMSO was 107% (inactive).
For the compound `O=C(CSc1nnc(-c2cccnc2)n1CCc1ccccc1)NCc1ccccc1`, the fluorescence ratio to DMSO was 110% (inactive).
For `CC1(C)Cc2c(C#N)c(SCc3nc4ccccc4[nH]3)nc(N3CCOCC3)c2CO1`, the fluorescence ratio to DMSO was 74% (active).
In the case of `CC1Sc2ccc(S(=O)(=O)CCC(=O)NCc3ccccc3Cl)cc2NC1=O` (stereo not drawn) it was 93% (inactive); in that of `COC(=O)c1ccc(CN2C(=O)C(Cc3ccccc3)ON=C2c2ncccc2C)o1` (stereo not drawn), 94% (inactive); in that of `COc1cc(CN2CCCC(C(=O)c3ccc(SC)cc3)C2)cc(Cl)c1O` (stereo not drawn), 96% (inactive).
Consider `COCCCNc1ccn2nc(-c3ccc(CC(C)C)cc3)cc2n1`, for which the fluorescence ratio to DMSO was 100% (inactive).
Consider `COc1ccc(-c2cnc(SCCNC(=O)c3ccc4c(c3)OCO4)[nH]2)cc1`, for which the fluorescence ratio to DMSO is 98% (inactive).
The same measure for `CC1CCCC(NC(=O)c2cc(-c3ccncc3)nc3ccccc23)C1C` (stereo not drawn): 96% (inactive); for `CCOc1ccc(NC(=O)CC2NCCNC2=O)cc1` (stereo not drawn): 73% (active); for `Cc1cnc(C(=O)OCc2c(C)cc(C(C)(C)C)cc2C)cn1`: 104% (inactive).
In the case of `C=CCN1CC(C)/C(=N\O)CC1C` (stereo not drawn) it was 88% (inactive); in that of `COC(=O)c1ccc2nc(C3CCCCC3)c(Cc3cccc(F)c3)n2c1`, 107% (inactive).
In the case of `O=c1ccc2cc(S(=O)(=O)N3CCN(c4ccccc4)CC3)ccc2o1` it was 98% (inactive); in that of `O=C(CS(=O)(=O)Cc1ccccc1)Nc1cccnc1`, 93% (inactive).
For the compound `COc1cc2[nH]c(=S)n(Cc3ccc(F)cc3)c(=O)c2cc1OC`, the fluorescence ratio to DMSO is 72% (active).
The same measure for `Cc1cccc(OCCNC(=O)CSc2ccc(C(F)(F)F)cc2[N+](=O)[O-])c1`: 98% (inactive).
In the case of `Cc1cccc(C(=O)Nc2ccc(Oc3cnccn3)cc2)c1` it was 98% (inactive); in that of `CCC1OC(C2CC2)CC2=C1C(=O)OC(C)(C)O2` (stereo not drawn), 97% (inactive).
Regarding `CCCOc1cccc(C(=O)Nc2ccccc2C(=O)N2CCN(C)CC2)c1`, the fluorescence ratio to DMSO was 99% (inactive).
On to `OCCC1CN(Cc2cnc(-c3ccccc3)s2)CCN1CCc1ccccc1` (stereo not drawn), for which the fluorescence ratio to DMSO was 73% (active).
The same measure for `COc1ccccc1N1CCN(C(=O)c2cc(=O)c3cc(C)cc(C)c3o2)CC1`: 101% (inactive).
The same measure for `CCC(=O)Nc1cccc(NC(=O)CSc2nnc(-c3ccc(NS(C)(=O)=O)cc3)n2C)c1`: 103% (inactive); for `CCOC(=O)N1CCN(C(=O)CN(C2CCCCC2)S(C)(=O)=O)CC1`: 73% (active).
For the compound `CC(C)C(=O)NCC(c1cccs1)S(=O)(=O)c1ccc(F)cc1` (stereo not drawn), the fluorescence ratio to DMSO is 11% (active).
`Cc1nn(-c2ccccc2)c(C)c1C(=O)OCC(=O)NC(=O)NC1CCCCC1`: the fluorescence ratio to DMSO is 74% (active).
The same measure for `COc1cc2c(cc1OC)C(c1cccc([N+](=O)[O-])c1)=NCC2`: 100% (inactive); for `Cc1ccc(CNC(=O)c2ccc(CS(=O)Cc3cccc(Cl)c3)o2)cc1` (stereo not drawn): 102% (inactive).
As to `Nc1nc(SCc2cccc(Br)c2)n[nH]1`, the fluorescence ratio to DMSO was 98% (inactive).
On to `COCCNC(=O)C(OC(=O)c1cccs1)c1ccc(F)cc1` (stereo not drawn), for which the fluorescence ratio to DMSO was 100% (inactive).
In the case of `Cc1ncn2cc(-c3ccc(Cl)cc3Cl)[nH]c(=O)c12` it was 96% (inactive).
The same measure for `C=CCn1c(SCC(=O)NCc2ccccc2)nnc1-c1cc(Br)ccc1O`: 53% (active).
`O=C(Nc1ccccc1C(=O)N1CCCCCC1)c1ccccc1Cl`: the fluorescence ratio to DMSO was 99% (inactive).
The same measure for `COc1ccc(CN2C(=O)CC(Cc3ccc(C)cc3)C2=O)cc1OC` (stereo not drawn): 97% (inactive).
On to `CCOC(=O)c1ccc(-n2c(C)nc3c(cnn3-c3ccccc3C)c2=O)cc1`, for which the fluorescence ratio to DMSO was 100% (inactive).
As for `CC1CCN(S(=O)(=O)c2nnc(NC(=O)COc3ccccc3F)s2)CC1`, the fluorescence ratio to DMSO is 100% (inactive).
The same measure for `Cc1cccc(NS(=O)(=O)c2ccc(C)c(C(=O)NCc3cccnc3)c2)c1`: 98% (inactive); for `O=C(c1cccc(S(=O)(=O)N2CCCC2)c1)N(Cc1ccco1)C1CCS(=O)(=O)C1` (stereo not drawn): 97% (inactive); for `Nc1nc(COC(=O)CCC(=O)c2ccc(Cl)cc2)nc(Nc2ccccc2)n1`: 94% (inactive).
The same measure for `O=C1CCCC2=C1C(c1cccs1)CC(=O)N2c1ccc(F)cc1` (stereo not drawn): 95% (inactive); for `Cc1cccc(CS(=O)(=O)c2ncc(Cl)c(C(=O)Nc3ccc(F)cc3)n2)c1`: 44% (active).
Consider `CCCOC(=O)C1=C(C)NC2=C(C(=O)C(C(=O)OC)C(C)C2)C1c1ccc(N(C)C)cc1` (stereo not drawn), for which the fluorescence ratio to DMSO is 72% (active).
In the case of `Cn1ccnc1SCC(=O)Nc1ccc2c(c1)OCCO2` it was 101% (inactive).
The same measure for `Cc1cccc(C)c1NC(=O)Nc1ccccc1-n1ccnc1`: 96% (inactive).
Regarding `Cc1ccc(CN(C(=O)c2sc3ccccc3c2Cl)C2CCS(=O)(=O)C2)cc1` (stereo not drawn), the fluorescence ratio to DMSO was 95% (inactive).
Turning to `CC(C)(C)Cc1c(C2CCCCC2)nc2ccc(Br)cn12`, the fluorescence ratio to DMSO is 101% (inactive).
In the case of `COc1ccc(NC(=O)/C(Cl)=C(/Cl)S(=O)Cc2ccc(C)cc2)cn1` (stereo not drawn) it was 19% (active); in that of `COC(=O)c1cc(NC(=O)CN2CCC(C(N)=O)(N3CCCCC3)CC2)cc(C(=O)OC)c1`, 104% (inactive).
In the case of `CCOc1ccc(CCNC(=O)COC(=O)c2ccc(C)c(S(=O)(=O)N3CCOCC3)c2)cc1OCC` it was 101% (inactive).
The same measure for `OCCC1CN(Cc2cccc(O)c2)CCN1CCc1ccccc1` (stereo not drawn): 93% (inactive); for `O=C(c1cnn2ccccc12)N1CCc2ccccc21`: 103% (inactive).
Consider `CN(CC(=O)Nc1cccc(F)c1)C(=O)C1CSC2(C)CCC(=O)N12` (stereo not drawn), for which the fluorescence ratio to DMSO was 96% (inactive).
The same measure for `CCn1c(SCC(=O)Nc2ccc3c(c2)OCCO3)nnc1C(C)C`: 88% (inactive); for `ON=C1/C(=N\O)CC2(C/C1=N/O)OCCO2`: 103% (inactive).
As for `CC1(C)O[C@@H]2[C@H](O1)[C@@H](COS(=O)(=O)O)O[C@H]2n1cnc2c(=O)[nH]cnc21`, the fluorescence ratio to DMSO is 98% (inactive).
As for `CCC(=O)N1c2ccccc2NC2=C(C(=O)CCC2)C1c1ccco1` (stereo not drawn), the fluorescence ratio to DMSO is 101% (inactive).
